Assay outcomes deposited in PubChem BioAssay by National Center for Advancing Translational Sciences (NCATS).
Hits are enriched below; roughly 21% of the tested compounds scored in any of these assays.
IL-1B inflam inh: inhibitors of inflammasome signaling (IL-1 beta secretion) | activity change, % at 57.5 µM | THP-1 LPS/ATP IL-1B secretion, AlphaLISA, 16 h; active compounds read low | AID 743279 | 360,000 compounds, 4.7% hits; in the data active = activity change below about -50%; inconclusive = mostly about -30% to -49%
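THP-1 cells pretreated 1 hr with compounds (up to 57.5 uM final), then stimulated with LPS (250 ng/mL final) plus ATP (1.25 mM final); secreted IL-1B measured by AlphaLISA after 16 hr, decreased signal indicating inhibition.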
RORgamma inh: inhibitors of mouse ROR gamma transcriptional activity; Drosophila S2 Gal4-RORgamma UAS-luciferase reporter, 20 h; Potency, µM (doses to about 53.6 µM), without a hit: top-dose activity change, negative = inhibition, hits mostly inhibitors; 310,000 compounds, 5.4% hits; AID 2551; note: potency is the fitted concentration of half-maximal effect; nearly all actives have a fitted effect of over 60% in size
Target sequence (P51450 whole entry, looked up, the tested form may be a part): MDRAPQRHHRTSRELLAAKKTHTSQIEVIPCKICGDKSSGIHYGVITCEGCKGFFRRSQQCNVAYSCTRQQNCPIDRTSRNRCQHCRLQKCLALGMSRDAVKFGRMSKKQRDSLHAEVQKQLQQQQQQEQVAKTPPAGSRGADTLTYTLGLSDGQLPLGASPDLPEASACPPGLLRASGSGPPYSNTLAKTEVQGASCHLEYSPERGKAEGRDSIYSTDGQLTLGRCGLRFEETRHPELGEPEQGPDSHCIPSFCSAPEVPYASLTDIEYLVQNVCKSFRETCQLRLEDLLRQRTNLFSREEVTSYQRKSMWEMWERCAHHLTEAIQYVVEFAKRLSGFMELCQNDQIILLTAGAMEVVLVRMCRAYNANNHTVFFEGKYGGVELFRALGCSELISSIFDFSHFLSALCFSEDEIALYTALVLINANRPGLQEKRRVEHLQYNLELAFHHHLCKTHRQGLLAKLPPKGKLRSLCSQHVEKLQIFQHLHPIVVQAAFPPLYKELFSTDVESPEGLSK
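Luciferase reporter read in Schneider cells carrying Gal4-RORγ (mouse) and UAS-Photinus luciferase; cells given compound 1 h before 700 uM copper sulfate induction, then incubated 20 h at ambient temperature.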
VP16 counter: counter-screen for ROR gamma inhibitors: Gal4-VP16 reporter. Potency, µM (series often up to 53.6 µM), without a hit: at the top dose activity, negative = inhibition, most hits filed as inhibitors. Drosophila S2 Gal4-VP16 UAS-luciferase, luminescence, 20 h. AID 2546. 310,000 compounds, 3.5% hits;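 note: Gal4-VP16 expression switched on by copper sulfate through the metallothionein promoter; potency is the fitted concentration of half-maximal effect; nearly all actives have a fitted effect of over 50% in size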
DT40 TDP1 no CPT: qHTS for Inhibitors of human tyrosyl-DNA phosphodiesterase 1 (TDP1): qHTS in cells in absence of CPT; DT40 Tdp1-/- hTDP1 cells, no CPT, ATP luminescence, 48 h; Potency, µM (series often up to 46.2 µM), for the others: top-dose activity change, negative = growth inhibition, actives largely listed as inhibitors; 420,000 compounds, 15% hits; note: potency is the fitted concentration of half-maximal effect; nearly all actives have a fitted effect of over 55% in size
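Growth of hTDP1-complemented DT40 Tdp1-knockout cells is measured by ATP luminescence after at least 48 hr compound exposure at 37 °C, with DMSO substituting for the 20 nM CPT used in the parallel screen.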
ELG1 repair inh: ELG1-dependent DNA repair inhibition; AID 504467; 330,000 compounds, 2.3% hits; Potency, µM (series often up to 46.1 µM), inactives show at the highest dose activity change, negative = inhibition, actives largely listed as inhibitors; HEK293T ELG1-luciferase reporter, luminescence, 16 h; DNA damage induced by 5-fluorouridine; note: potency is the fitted concentration of half-maximal effect; nearly all actives have a fitted effect of over 55% in size
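Reporter activity after DNA damage by 5-fluorouridine is monitored. Compound-treated cells incubate 16 hr at 37 °C, then ONE-Glo is added for 30 min before luminescence reading.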
TDP1 cell CPT: growth inhibition of DT40 Tdp1-/-;hTDP1 cells with camptothecin (screen for TDP1 inhibitors). Potency, µM (series often up to 46.2 µM), without a hit: at the highest dose activity change, negative = growth inhibition, most hits filed as inhibitors. chicken DT40 Tdp1-/-;hTDP1 cells + 20 nM CPT, ATP luminescence, 48 h. 420,000 compounds, 12% hits; note: potency is the fitted concentration of half-maximal effect; nearly all actives have a fitted effect of over 55% in size
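Chicken DT40 Tdp1-/- cells complemented with human TDP1, 400 cells/well, exposed to compounds plus 20 nM camptothecin for at least 48 h at 37 C; viability read as ATP content by CellTiter-Glo luminescence.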
The depositor's hits bear a star; i = inactive; ? = inconclusive; . = no result given; [ ] = another dose, or the depositor's remark. Unless noted, calls come from the whole dose curve; as a rule, active = well fitted curve in the direction sought with a large enough effect; inconclusive = small, poorly fitted or top-dose-only effect, or another doubt; inactive = no such curve, though single readings can be large; an effect the other way counts as inactive or inconclusive. % is set by controls: 0 for no effect and ±100 for the full control effect.

SMILES | IL-1B inflam inh | RORgamma inh | VP16 counter | DT40 TDP1 no CPT | ELG1 repair inh | TDP1 cell CPT
CCN(CC)S(=O)(=O)c1ccc(N2CCOCC2)c(NC(=O)c2cccc3c(=O)c(C)c(-c4ccccc4)oc23)c1 | -25 | . | . | 9.2µM* | . | 5.8µM*
CCn1cc(CN2N=C(C)CC2c2ccccc2)c(C)n1 (stereo not given) | -5 | -8% | -2%[10 µM] | -11% | 0% | 14%
CCN(CCCNC(=O)c1cc2cc3ccc(OC)cc3nc2s1)c1ccccc1 | . | . | . | 21µM* | . | 16µM*
CCn1cc(C(=O)N[C@H](C)c2ccccc2)c(=O)c2cc(F)c(N3CCN(C)CC3)cc21 | -74* | -26% | 4% | ? | ? | ?
Cc1ccc(N(C)C(=O)c2cnc(N3CCOCC3)c3ccccc23)cc1C | . | . | . | ? | . | 23µM*
CCOc1ccc(C2Sc3ccccc3NC3=C2C(=O)OC3)cc1 (stereo not given) | 0 | 21% | 0% | ? | ? | ?
CCOCCCNC(=O)CNC(=S)N(Cc1ccc(C)cc1)Cc1ccco1 | 29 | 5% | 22% | 0% | -8% | ?
Cc1ccc(N2C(=O)CSC23C(=O)Nc2ccccc23)cc1 (stereo not given) | 0 | ? | -1% | -14% | 0% | -4%
COc1ccc(NCc2nnc(SCC#N)n2-c2ccccc2OC)cc1 | -8 | 27% | -9% | 16µM* | -4% | ?
CCCC[C@H](O)c1ccccc1 | . | -24% | 4% | . | . | .
CCCCCCCCOC(=O)c1cc([N+](=O)[O-])c(Sc2ncnc3nc[nH]c23)c([N+](=O)[O-])c1 | -71* | . | . | 3.3µM* | . | 2.6µM*
CCCCC1=CC2=C(c3ccco3)C(=O)C(C)(OC(=O)c3ccc(OC)cc3)C(=O)C2=CN1CCOC (stereo not given) | -19 | 37% | -2% | -17% | -12% | -26%
COC(=O)[C@@]12C[C@@H](CC(=O)NCc3ccc(C)o3)C(=O)N(CCc3ccc(OC)c(OC)c3)C1=CCC(C)(C)C2 | ? | . | . | 8.2µM* | . | 9.2µM*
Cc1ccc(C)c(NC(=O)C(Sc2nc3ccccc3c(=O)n2CC(C)C)c2ccccc2)c1 (stereo not given) | -2 | -24% | -7% | 2.6µM* | ? | 4.1µM*
CCC(CC)C(=O)N1c2ccccc2C(C)(c2ccccc2)CC1(C)C (stereo not given) | . | . | . | 23µM* | . | 18µM*
O=C(c1ccc2ccccc2n1)N1CCN(S(=O)(=O)c2ccccc2)CC1 | -11 | . | . | ? | -4% | ?
C=CCN1CCN(C(=O)c2ccc3c(c2)OCO3)CC1 | 5 | 6% | -1% | 17% | 9% | -11%
Nc1nccnc1C(=O)OCC(=O)NC1CCCc2ccccc21 (stereo not given) | 2 | . | . | 5% | 2% | 1%
O=C1NC(=Nc2ccc(O)cc2)S/C1=C/c1ccco1 | 19 | -1% | 11% | 18µM* | 10% | ?
O=C(NC1CCCCC1)c1cccc(COCC(F)(F)F)c1 | -27 | ? | -21% | -2% | -4% | -1%
CC(C)(C)[C@H]1COC(=O)[C@@H](Cc2ccc(F)cc2)C/C=C\C[C@@H](CC(=O)N[C@H](CO)Cc2ccccc2)C(=O)N1 | -11 | . | . | ? | ? | ?
Cc1nc2ccccc2c(=O)n1/N=C/c1ccc(F)cc1 | -18 | 25% | 20% | 15% | 11% | -1%
Cc1ccc2c(=O)c(C(=O)c3cccc(Cl)c3)cn(CC(=O)NC3CCCCC3)c2n1 | . | . | . | -6% | . | -17%
Cc1cccc(C(=O)NC(=S)NNC(=O)c2ccc(Cl)cc2)c1 | 0 | 10µM* | ? | ? | ? | ?
CC(C)CCOc1ccc(/C=N/N2C(=O)CSC2=S)cc1 | -9 | 4.5µM* | ? | ? | -12% | ?
SMILES | IL-1B inflam inh | RORgamma inh | VP16 counter | DT40 TDP1 no CPT | ELG1 repair inh | TDP1 cell CPT
CC(=O)c1cccc(CN2CCCC(CCC(=O)NCc3ccc(F)c(F)c3)C2)c1 (stereo not given) | 12 | 4% | -13% | 5% | 12% | -22%
CCSc1nc2ccccc2c(OCc2cc(C(=O)OC)ccc2OC)c1C(=O)OC | . | . | . | ? | . | 18µM*
COCCNC(=O)CCc1c(C)nc2c(c(C)nn2-c2ccc(C)c(C)c2)c1C | -8 | 19% | -5% | 16µM* | -22% | ?
C=C(Br)COC(c1ccco1)[C@H](Cc1ccccc1)NC(=O)OC(C)(C)C (stereo not given in full) | . | . | . | 11µM* | . | ?
COc1ccc(S(=O)(=O)N2CCN(Cc3cccc(Cl)c3)CC2)cc1 | -14 | 12% | 6% | ? | -20% | ?
NCCCCCc1nnc(SC/C=C/c2ccccc2)o1 | -1 | -2% | -20% | 23µM* | 12% | 18µM*
Cc1onc(-c2c(F)cccc2Cl)c1C(=O)OCC(=O)c1c[nH]c2ccccc12 | -52* | ? | ? | 18µM* | 23µM* | ?
O=C(COC(=O)c1ccc2c(c1)OCCO2)NCc1ccc(Cl)cc1 | 37 | . | . | ? | . | ?
CCCS(=O)(=O)c1c(S(=O)(=O)CCC)c2c(N)cccn2c1C(=O)c1ccc(F)cc1 | ? | 9% | 14% | ? | -16% | -27%
O=C(Nc1cccc(S(=O)(=O)N2CCCCCC2)c1)c1ccc(=O)[nH]c1 | 61 | . | . | 18µM* | -15% | ?
O=C(NCCC1=CCCCC1)c1ccc2c(=O)n3c(nc2c1)CCCCC3 | 3 | 6% | 7% | ? | -8% | ?
Cc1nc(N/N=C/c2ccc(Br)cc2)cc(N2CCOCC2)n1 | -18 | ? | -6% | ? | 15µM* | 7.3µM*
CC1(C(=O)Nc2cnc3ccccc3c2)CCN1Cc1ccc(OC(F)(F)F)cc1 (stereo not given) | 10 | . | . | ? | . | ?
CC(=O)Nc1cc(-c2ccc(C(=O)N3CCOCC3)cc2)cn2c(-c3ccc(C(C)=O)cc3)cnc12 | -19 | . | . | 12µM* | . | 26µM*
Cc1cc(C)cc(NC(=O)CNC(c2ccccc2)c2ccccc2)c1 | -6 | 14% | 11% | 10µM* | -13% | ?
[N-]=[N+]=N[C@@H](CCN1CC[C@H](NC(=O)OCc2ccccc2)CCC1=O)c1ccccc1 | 17 | 10% | -6% | ? | -6% | ?
COc1cccc(-c2cc(NC=O)c3ncc(-c4cccc(C(=O)N(C)C)c4)n3c2)c1 | -12 | . | . | ? | . | ?
CC(C)(C)NC(=O)COC(=O)c1c2c(nc3ccccc13)CCC2 | 22 | -15% | 0% | 9.2µM* | ? | ?
O=C(COc1ccccc1[N+](=O)[O-])N(Cc1ccco1)C1CCS(=O)(=O)C1 (stereo not given) | 0 | 1% | -14% | 17% | 21% | 0%
